Test results published in the supplement of paper PMC12632987.
Over roughly 2,300 sequences, “median log2 fold change of GCK-ALFA target abundance (FLAG IP / Myc IP barcode read proportion)” has its median near 0.095; the lowest 2% begin near -0.47. What follows is part of a selection rich in the lowest values, with near analogues and random picks from the rest.

B1: LC3A_3_1805 (protein)
chain: ADERIEALLEELRAAGASEETIAAAREVLTLLRERGYLEALETLIEGLRELLDAPDELRLDLLEDVLEYLETNDASEEEVTEFIKEEIRLARSESEIEEL
B2: LC3A_28_1235 (protein)
chain: NAVEKQIEAAKAEVEAAVAAGEEALVELTVTKETTEEDVEKIIKAMEEIAALAATLPALTIIIDVERGVKQEHIDKLADAADAIEAKYPNVTVIIALEEE
B3: LC3A_17_590 (protein)
chain: SEEIREELEELLKELKELIKEAKKLGIPEAKEVEKLLKEAEKALKEGKLREAAELLREAADLLADALEEIEEELGSKASVLEMEANGLALRAEGILLKLE
B4: LC3A_17_592 (protein)
chain: SEEIKKEIEELLKELKKLIKKMKELGIPEAKEIEKLLKEAEKALKEGDLKKAAELLAKAADLAADALEEKEEELGSEASVLEMEANGLELRAIGILLKLD
B5: LC3A_28_956 (protein)
chain: SALEEALKKAIEEAKKAAEKGEPAVITIKVPGDADEEDIEKVIEALREIAEILKDVKGAAIIVDVDGKVKQEHIDKIAEEAERIEKEYPNVTVIIALDEE
B6: LC3A_3_1793 (protein)
chain: AQARIDALLAELRAAGKSDETLAAVRAAATALADRGYEEALATFIEELRELIDAPDEILLDLAEEVLRLIEEEDLDEEELTERIKELAELARNEAEIIEL
B7: LC3A_free_8_2441 (protein)
chain: SNQELVDAALKLLDELEEEIEKKAKELGLDETDIGLLLLEVGSAISEVISLSDASPEEILKATKEDLEEIIKLAEEINKELAKIVKEKAEKILKELEKLL
B8: LC3A_28_693 (protein)
chain: SAIDKQIAAARAEADAAIAAGEEATLTITVTADTTQADVDRIMAAIEEIAARMAASAKLNIIIDVEAGVPQEHLDRLADFGDALAARYPNVNIIIALDED
B9: LC3A_free_39_2217 (protein)
chain: SMEEIEKLIKEIAEEGGIDYEYVKKKIEEIKEVAGLSDEQILELVKAILEAVKAGADAKEILERILKLAKELKEEGKSPEEIAKELLEEIEDFRNLIPLD
B10: LC3A_free_39_2214 (protein)
chain: SEEELEELIKEVAKESGLDYEYIKKKIEEIKEIAGLSLEQMKELVKAILEAVKAGADAEEILKRILALAKELKAAGKSPEEIAEALIEEAEDFRNLIPLD
B11: LC3A_free_39_2288 (protein)
chain: SMEELEKAVKRLAELLDKIEGVTEEEKQTILEAAKKSLETAKAILEALETIEKDGGDVAEAAKRIAAKIKELEAAGKSLEEMTEEIIALTKDLVNLIPID
B12: LC3A_3_1447 (protein)
chain: AEELREEALELLRERGASPETIAAAEELFDALIEKGYLEAMELVLEFLKEVKDASDEFLLETFKDLLELVLTSDDSPEEMKKKIEEELSAFRSELEIEEL
B13: LC3A_3_1891 (protein)
chain: LEERIERTEELLREKGASEETIELFRKVMELLKARGYEEALKTLIEEVEELADLPDEILLDFLEEVLEVLETEDLSEEELIKKIKELARLARNEGEIIEL
B14: LC3A_3_1875 (protein)
chain: MDEKIEETIELLKEAGASEETIEKFEEVAELLKERGYEEALETLIEEVKKLAGTSDEILLDFLEEVLEVLKTKDLSEEELIEEIKRIARLALNEAEIIEL
B15: LC3A_3_1892 (protein)
chain: LEERVEETVERLKEAGASEETIELFLEAAELLLERGYYEALETLIDEVEELIDLPDEILLDFLEEVLEVLETEDLSEEELIERIKELARLAKNEGEIEEL
B16: LC3A_28_685 (protein)
chain: SKTEEDLKKALEEAEEALKKGEPTVVRINVYGDVTEEELEKVLKALEEIAKILNKIPGSAIIVDIDADVDEEFEDKIIDKAEELEKKYPNVTIIIALEER
B17: LC3A_28_1013 (protein)
chain: MSIVEETKKKIEEALKEAEKGEDAYLEVEITSEATQEEVEEVLELIEKAAKEVSKLPNVKLYVVIYDDSNQENHQLIVDAADRIEEKYPNVHVIVAYDDE
B18: LC3A_45_1937 (protein)
chain: MYLATIDLIVPRELAEEALALAEEIARELEEENDGKVEVDLETLRESYEATRDEEDVLLVVKIYAETEELALDVADRLVDRLRAALGPRVAAIISVEEVP
B19: LC3A_free_46_2420 (protein)
chain: MTLDIDIDVLAKTEETAKAVAKELTKTLEDTAKELGVKVEIKVEIEKLEDGTYYVHIDATFTGVTEEQAQQIEDKVIDKVEELEKKYPEILGSIISSELE

Target: MAP1LC3A, Q9H492
Assay: median log2 fold change of GCK-ALFA target abundance (FLAG IP / Myc IP barcode read proportion) (log2 ratio); each designed protein is fused to an ALFA-tag nanobody in HEK293 cells to bring the named protein to FLAG-tagged glucokinase (GCK); Myc marks an untargeted standard; higher = target protein stabilised (more abundant)
Conditions: target protein: 3xFLAG-MCP-GCK-ALFA reporter; HEK293 landing pad (RPLP)
Description: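 LABEL-seq trans screen in HEK293 landing-pad cells. Each de novo designed 100-aa effector handle, binding the indicated effector (E3 ligase, DUB or autophagy protein), is fused to a constant NbALFA target handle and induced with 2 ug/mL doxycycline. A FLAG-MCP-GCK-ALFA target and a Myc-MCP standard reporter were transfected, and after 48 h circRNA barcodes were recovered by anti-FLAG and anti-Myc IP and sequenced. The value is the median across barcodes (at least 3 per design) of log2(FLAG/Myc read-proportion ratio), with the two transfection replicates pooled. Negative values mean degradation and positive values mean stabilisation of the target.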

Row | Binder | median log2 fold change
1 | B1 | -0.0069
2 | B2 | 0.0727
3 | B3 | 0.0276
4 | B4 | -0.636
5 | B5 | -0.0851
6 | B6 | 0.139
7 | B7 | 0.0457
8 | B8 | 0.211
9 | B9 | -0.012
10 | B10 | -0.832
11 | B11 | 0.326
12 | B12 | 0.173
13 | B13 | -0.0314
14 | B14 | 0.289
15 | B15 | -0.691
16 | B16 | -0.264
17 | B17 | -0.261
18 | B18 | -0.359
19 | B19 | -0.177
